The compounds below were run on Plasmodium falciparum (assay: GSK_TCMDC: Inhibition of Plasmodium falciparum Dd2 in whole red blood cells, using parasite LDH activity as an index of growth. Test compounds present at 2uM).
Assay type: functional

Question: Which Inhibition does the source give for `CC(=O)NCCNc1cc(N2CCc3ncnc(Nc4ccc(OCc5c(F)cccc5F)c(Cl)c4)c3C2)ncn1` here?
Answer: 100%

Question: How did the Inhibition turn out when `NC(=O)c1ccc(C(=O)Nc2cccc(-c3csc(-c4nc5ccccc5[nH]4)c3)c2)cc1` was run?
Answer: 35%

Question: For `CC(C)S(=O)(=O)N1CCN(Cc2ccc3c(c2)nc(NC(=O)c2ccsc2)n3C[C@H](O)c2ccccc2)CC1`, which Inhibition is on record?
Answer: 72%

Question: How did the Inhibition turn out when `O=C1C(=Cc2cc(Cc3ccccc3)ccc2O)SC(=S)N1Cc1ccccc1` was run?
Answer: 53%

Question: With `CCCCCCCc1c(C)nc2c(OC)cccc2c1O` as the compound, how does the Inhibition read?
Answer: 85%

Question: `CCC[C@@H]([C@@H](CC1CCCCC1)C(=O)N[C@H](C(=O)Nc1nccs1)C(C)(C)SCCNC(=O)OCc1ccccn1)N(O)C=O` was tested. Which Inhibition did it give?
Answer: 96%

Question: How did the Inhibition turn out when `CCCC(CNCc1cccc(SC(F)(F)F)c1)CNc1cc(=O)c2ccccc2[nH]1` (centres undefined) was run?
Answer: 87%

Question: With `Cc1ccc(NC(=O)c2ccc(CN3CCCN(CCC(C)C)CC3)cc2)cc1F.O=C(O)C(F)(F)F` as the compound, how does the Inhibition read?
Answer: 31%

Question: For `Cc1ccc2[nH]c3c(c2c1)CC(C(=O)NCCC(C)C)NC31CCN(Cc2ccccc2)CC1` (centres undefined), which Inhibition is on record?
Answer: 50%

Question: With `CCCCCCCn1c(=N)n(CC(O)c2ccc(Cl)c(Cl)c2)c2ccccc21.Cl` (centres undefined) as the compound, how does the Inhibition read?
Answer: 100%

Question: For `O=C(/C=C/c1ccccc1O)NCCCCCN1CCC(c2c[nH]c3ccccc23)CC1`, which Inhibition is on record?
Answer: 1%

Question: For `Cc1cc(N2CCCC2)nc(Nc2ccc(NC(=O)c3ccco3)cc2)n1`, which Inhibition is on record?
Answer: 43%

Question: For `O=C(/C=C/c1ccc(Cl)c(Cl)c1)NCCC(CN1CCC(c2c[nH]c3ccccc23)CC1)c1ccccc1` (centres undefined), which Inhibition is on record?
Answer: 42%

Question: For `Cl.c1cc2[nH]c(CCCCc3nc4cc(C5=N[C@H]6CCCC[C@H]6N5)ccc4[nH]3)nc2cc1C1=N[C@H]2CCCC[C@H]2N1`, which Inhibition is on record?
Answer: 88%
